Only some compounds are listed: those with a hit (about 1.5% of all), similar ones and a draw of the others.
PrPC TRFRET: inhibitors of human cell surface prion protein PrPC, primary screen, cell-based, TR-FRET. Major prion protein (Homo sapiens), P04156. TR-FRET read-out. inhibition, % at 13.8 µM. 370,000 tested, 0.43% active. AID 720596, 2013; in the data active means inhibition above about 24%
MazF activator: activators of E. coli MazEF toxin-antitoxin RNase, primary screen, biochemical, fluorescence, uHTS; Endoribonuclease toxin MazF (Escherichia coli (strain K12)), P0AE70; FAM/BHQ RNA-DNA oligo cleavage fluorescence, 5 h; activation, % at 20 µM; 350,000 tested, 0.32% active; AID 504720, 2011; in the data active means activation above about 50%
PrP UTR inh: inhibition of PrP 5' UTR reporter expression; AID 488862, 2010; cell-based PrP 5' UTR mRNA reporter, plate reader; inhibition, % (no concentration beside the values); 340,000 tested, 0.35% active; in the data active means inhibition above about 52%
3CLpro inhibitor: SARS-CoV 3CLpro protease inhibitors, primary screen, biochemical, quenched FRET; Replicase polyprotein 1ab (Severe acute respiratory syndrome coronavirus), P0C6X7; 290,000 tested, 0.14% active; recombinant SARS-CoV 3CLpro, quenched FRET peptide cleavage; inhibition, % at 6 µM; in the data active means inhibition above about 12%
DUSP3 inh: VHR1 phosphatase inhibitors, primary screen, biochemical, absorbance, uHTS; inhibition, % at 13.3 µM; 290,000 tested, 0.52% active; recombinant VHR phosphatase, pNPP absorbance; in the data active means inhibition above about 50%
Mtb hypoxia inh: PubChem AID 1159583; M. tuberculosis hypoxia-regulated fluorescent reporter, fluorescence; fluorescence inhibition, % (no concentration beside the values); 300,000 tested, 0.1% active; in the data active means fluorescence inhibition mostly above about 23%, no sharp cut-off; inactive means mostly below about 17%
PrPC TRFRET cf: confirmation of inhibitors of cell surface human prion protein, confirmation, cell-based, TR-FRET. shares compounds with PrPC TRFRET. cell surface PrPC level. inhibition, % at 13.8 µM. 1,500 tested, 65% active. AID 743200, 2013; in the data active means inhibition above about 25%
LD9 tox: cytotoxicity in LD9 cells, cytotoxicity control for cell surface PrPc inhibitor project, cell-based, luminescence, high throughput. 1,500 tested, 29% active. luminescence viability. inhibition, % at 13.8 µM. shares compounds with PrPC TRFRET; in the data active means inhibition above about 9.5%
Of the large screens only hits and unclear results are named; the others gave an inactive call (follow-up assays come after a bar, where shown).

O=C(C1=C(O)C(=O)N(CCN2CCOCC2)C1c1cccc(F)c1)c1cc2ccccc2o1 (stereo unspecified)	PrPC TRFRET 42 | PrPC TRFRET cf 70 | LD9 tox inactive
CCOC(=O)c1csc(NC(=O)c2ccccc2)n1	none
COc1ccc(C=NNC(=O)C(=O)Nc2ccccn2)cc1OC	none (no result: PrPC TRFRET, MazF activator, PrP UTR inh, 3CLpro inhibitor, DUSP3 inh)
Cc1ccc(S(=O)(=O)N2C(c3ccc(Cl)cc3)CC=C(C(=O)O)C2c2ccc(F)cc2)cc1 (stereo unspecified)	none (no result: PrPC TRFRET, MazF activator, PrP UTR inh, 3CLpro inhibitor, DUSP3 inh)
CC1NC(=O)c2cc([N+](=O)[O-])cc(I)c2NCCCCC(C(N)=O)NC(=O)C(CC(N)=O)NC1=O (stereo unspecified)	none (no result: PrPC TRFRET, MazF activator, PrP UTR inh, 3CLpro inhibitor, DUSP3 inh)
Nc1ccc(CC(N)c2csc(Nc3ncccn3)n2)cc1 (stereo unspecified)	none (no result: MazF activator, PrP UTR inh, 3CLpro inhibitor, DUSP3 inh, Mtb hypoxia inh)
COC(=O)[C@H]1[C@@H](O)[C@@]2(O)c3c(OC)cc(OC)cc3O[C@@]2(c2ccc(OC)cc2)[C@@H]1c1ccc(F)cc1	PrPC TRFRET 83 (no result: MazF activator, PrP UTR inh, 3CLpro inhibitor, DUSP3 inh, Mtb hypoxia inh) | PrPC TRFRET cf 91 | LD9 tox 20
Cn1c(=O)c2cc(NC(=O)CCc3ccc4c(c3)OCO4)ccc2n1Cc1ccc(F)cc1	PrPC TRFRET 31.4 (no result: MazF activator, PrP UTR inh, 3CLpro inhibitor, DUSP3 inh, Mtb hypoxia inh) | PrPC TRFRET cf inactive | LD9 tox inactive
Cc1nc2c(Br)cc(Br)cc2cc1O	PrPC TRFRET 103 (no result: Mtb hypoxia inh) | PrPC TRFRET cf 108 | LD9 tox inactive
COc1ccc(C=C(C#N)C(=O)Nc2cccc([N+](=O)[O-])c2)cc1C(=O)O	none (no result: PrPC TRFRET, MazF activator, PrP UTR inh, 3CLpro inhibitor, DUSP3 inh)
COc1ccc(CNC(=O)Nc2ccc3c(c2)c(=O)n(C)n3Cc2cccc(C(F)(F)F)c2)cc1	none (no result: MazF activator, PrP UTR inh, 3CLpro inhibitor, DUSP3 inh, Mtb hypoxia inh)
Cc1nc2cc(-c3ccc(Cl)cc3)nn2c(C)c1CCC(=O)NC(C)c1ccc2c(c1)OCCO2 (stereo unspecified)	none
CCCOc1ccc(CCC(=O)NN=Cc2ccco2)cc1	none (no result: PrPC TRFRET, MazF activator, PrP UTR inh, 3CLpro inhibitor, DUSP3 inh)
N#CC(C#N)=C1C=CC=CN1/C(=C\c1ccco1)C(=O)c1ccccc1	PrPC TRFRET 73.6 | PrPC TRFRET cf 67.0 | LD9 tox 78.5
CC(CNC(=O)c1cc(COc2ccc3ncccc3c2)on1)c1ccccc1 (stereo unspecified)	PrPC TRFRET 25 | PrPC TRFRET cf inactive | LD9 tox 17
CCCCCC(O)C=CC1C(O)CC(O)C1CC=CCCCC(=O)OC (stereo unspecified)	none (no result: PrPC TRFRET, MazF activator, PrP UTR inh, 3CLpro inhibitor, DUSP3 inh)
CCc1nonc1NC(=O)c1oc2cc(Br)ccc2c1C	PrPC TRFRET 28.5 | PrPC TRFRET cf 90.7 | LD9 tox inactive
Cc1nnc(NN=CC2CC=CCC2)[nH]c1=O (stereo unspecified)	none (no result: PrPC TRFRET, MazF activator, PrP UTR inh, 3CLpro inhibitor, DUSP3 inh)
COc1ccccc1Cn1c(=S)[nH]c2ccc(F)cc2c1=O	PrPC TRFRET 108 | PrPC TRFRET cf 131 | LD9 tox inactive
CC1=C(C(=O)c2ccccc2)C(c2ccc(OC(F)F)cc2)NC(=S)N1 (stereo unspecified)	PrPC TRFRET 49.8 | PrPC TRFRET cf 46.7 | LD9 tox inactive
C[C@]1(C(=O)O)C=CC(Cc2ccccc2)N1C(=O)c1ccccc1 (stereo partly specified)	none (no result: PrPC TRFRET, MazF activator, PrP UTR inh, 3CLpro inhibitor, DUSP3 inh)
C=CS(=O)(=O)N(Cc1ccccc1Br)C(CO)CC(C)C (stereo unspecified)	none (no result: PrPC TRFRET, MazF activator, PrP UTR inh, 3CLpro inhibitor, DUSP3 inh)
O=C(Cc1ccccc1)NN=Cc1cc(Br)cs1	none (no result: PrPC TRFRET, MazF activator, PrP UTR inh, 3CLpro inhibitor, DUSP3 inh)
CC(C)Cc1cc(C(=O)Nc2ccc3c(c2)OCO3)no1	PrPC TRFRET 31 | PrPC TRFRET cf 29 | LD9 tox inactive
COc1cccc2sc(Nc3nc(-c4ccncc4)cs3)nc12	PrPC TRFRET 28 | PrPC TRFRET cf inactive | LD9 tox 27
Cc1ccc2cccc(NS(=O)(=O)c3ccccc3)c2n1	PrPC TRFRET 34 (no result: PrP UTR inh, Mtb hypoxia inh) | PrPC TRFRET cf 67 | LD9 tox 71
CC(C)N1CCc2c(sc(NC(=O)c3ccc(S(=O)(=O)N4CCCCC4C)cc3)c2C(N)=O)C1 (stereo unspecified)	PrPC TRFRET 43 | PrPC TRFRET cf inactive | LD9 tox inactive
O=C(O)c1ccccc1SCc1csc(-c2ccccc2)n1	PrPC TRFRET 76.3 | PrPC TRFRET cf 59.8 | LD9 tox inactive
O=C1c2ccccc2C(=O)N1CCSc1nncs1	none
O=C(O)CCCCCN1C(=O)C(O)=C(C(=O)C=Cc2ccccc2)C1c1cccc([N+](=O)[O-])c1 (stereo unspecified)	none (no result: PrPC TRFRET, MazF activator, PrP UTR inh, 3CLpro inhibitor, DUSP3 inh)
CCOc1ccc(/C(O)=C2\C(=O)C(=O)N(c3ccccn3)C2c2ccccc2F)c(C)c1 (stereo unspecified)	PrPC TRFRET 34 (no result: PrP UTR inh, 3CLpro inhibitor, DUSP3 inh, Mtb hypoxia inh) | PrPC TRFRET cf 67 | LD9 tox inactive
Cn1c(SCC(=O)N2CCc3ccccc3C2)nnc1-c1ccncc1	PrPC TRFRET 40.9 | PrPC TRFRET cf inactive | LD9 tox inactive
Cc1ccc(C=NNC(=O)c2nnn(-c3nonc3N)c2CN(C)C2CCCCC2)cc1	none (no result: PrPC TRFRET, MazF activator, PrP UTR inh, 3CLpro inhibitor, DUSP3 inh)
COc1cc(OC)c(C#N)c(S(=O)(=O)Cc2ccccc2)c1	none
NS(=O)(=O)c1ccc(CCNC(=O)c2cc(-c3ccccn3)nc3ccc(Br)cc23)cc1	PrPC TRFRET 29.0 | PrPC TRFRET cf 47.6 | LD9 tox 21.1
CC(=O)n1cc(N(C(=O)CCl)c2ccccc2)c2ccccc21	none (not shown: Mtb hypoxia inh)
COC(=O)C1=CC(=O)C=C(OC)[C@@]12Oc1cc(C)cc(OC)c1C2=O	PrPC TRFRET 59 (no result: MazF activator, PrP UTR inh, 3CLpro inhibitor, DUSP3 inh, Mtb hypoxia inh) | PrPC TRFRET cf inactive | LD9 tox 98
COc1ccccc1Cn1c(=S)[nH]c2ccccc2c1=O	PrPC TRFRET 62 | PrPC TRFRET cf 90 | LD9 tox inactive
CCCC1CCCO[C@@](C(=O)NCc2cc(C)n(C)n2)(C(F)(F)F)C1 (stereo partly specified)	none (no result: PrPC TRFRET, MazF activator, PrP UTR inh, 3CLpro inhibitor, DUSP3 inh)
CCC(C)n1c(-c2cccc(S(=O)(=O)N3CCOCC3)c2)n[nH]c1=S (stereo unspecified)	none (no result: 3CLpro inhibitor, DUSP3 inh)
COC(=O)c1cc(C)sc1NC(=O)C1CC=CCC1C(=O)O (stereo unspecified)	PrPC TRFRET 35 (no result: PrP UTR inh) | PrPC TRFRET cf 44 | LD9 tox inactive
CC(Sc1cnc2ccccc2n1)C(=O)O (stereo unspecified)	PrPC TRFRET 39 (no result: Mtb hypoxia inh) | PrPC TRFRET cf 47 | LD9 tox inactive
O=c1c(=Cc2ccc(O)cc2)sc2nc3cc(Br)cnc3n12	none (no result: PrPC TRFRET, MazF activator, PrP UTR inh, 3CLpro inhibitor, DUSP3 inh)

Assay outcomes (PubChem)
